Screening data deposited in PubChem by National Center for Advancing Translational Sciences (NCATS).
IL1B secr inh: inhibitors of inflammasome signaling (IL-1 beta secretion); 360,000 compounds, 4.7% hits; THP-1 LPS/ATP IL-1B secretion, AlphaLISA, 16 h; stronger effect = lower value; activity change, % at 57.5 µM; AID 743279; in the data active = activity change below about -50%; inconclusive = mostly about -30% to -49%
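THP-1 cells pretreated 1 hr with compounds (up to 57.5 uM final), then stimulated with LPS (250 ng/mL final) plus ATP (1.25 mM final); secreted IL-1B measured by AlphaLISA after 16 hr, decreased signal indicating inhibition.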
DT40 TDP1 no CPT: qHTS for Inhibitors of human tyrosyl-DNA phosphodiesterase 1 (TDP1): qHTS in cells in absence of CPT. DT40 Tdp1-/- hTDP1 cells, no CPT, ATP luminescence, 48 h. Potency, µM (top dose mostly 46.2 µM), for inactives: at the top dose activity change, negative = growth inhibition, hits mostly inhibitors. 420,000 compounds, 15% hits. AID 686978, 2013; note: potency is the fitted concentration of half-maximal effect; nearly all actives have a fitted effect of over 55% in size
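Compound effects on proliferation are scored in DT40 Tdp1-/-;hTDP1 cells in the absence of CPT. ATP levels (CellTiter-Glo luminescence) are recorded after a ≥48 hr, 37 °C incubation.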
DT40 TDP1 CPT: DT40-hTDP1 cell growth loss with CPT; chicken DT40 Tdp1-/-;hTDP1 cells + 20 nM CPT, ATP luminescence, 48 h; Potency, µM (highest dose often 46.2 µM), for inactives: at the top dose activity change, negative = growth inhibition, actives largely listed as inhibitors; 420,000 compounds, 12% hits; AID 686979; note: potency is the fitted concentration of half-maximal effect; nearly all actives have a fitted effect of over 55% in size
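Chicken DT40 Tdp1-/- cells complemented with human TDP1, 400 cells/well, exposed to compounds plus 20 nM camptothecin for at least 48 h at 37 C; viability read as ATP content by CellTiter-Glo luminescence.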
HT1080NT lethal: kills 2HG-producing HT-1080-NT fibrosarcoma cells; Potency, µM (highest dose often 46.1 µM), without a hit: at the highest dose activity, negative = less viability, usual class: cytotoxic; 360,000 compounds, 1.6% hits; AID 686970; HT-1080-NT fibrosarcoma viability, CellTiter-Glo ATP luminescence, 48 h;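 note: NT is the 2HG producing partner of a matched IDH1 knockdown line; potency is the fitted concentration of half-maximal effect; 0% = DMSO-treated cells and -100% = media-only wells without cells; nearly all actives have a fitted effect of over 55% in size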
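HT-1080-NT; 750 cells/well; 5% FBS RPMI; 48 h compound, 37 degrees C; CellTiter-Glo luminescence; curve fitting and curve-class assignment.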
HT1080 IDH1KD tx: HT-1080 IDH1 knockdown cell toxicity (counter line); HT-1080 IDH1 knockdown viability, ATP luminescence, 48 h; Potency, µM (doses to about 46.1 µM), for inactives: at the top dose activity, negative = toxicity, actives largely listed as cytotoxic; 360,000 compounds, 2% hits;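 note: potency is the fitted concentration of half-maximal effect; 0% = DMSO wells and -100% = cell-free medium wells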
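After a 2 h attachment period, IDH1KD HT-1080 cells took pin-transferred compound for 48 h at 37 °C; ATP-based luminescence after 10 min room-temperature reagent incubation reported viability.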
Starred values were filed as active, the others as inactive; ? = inconclusive; / = no result given; ! = not active in a repeat; [ ] = dose if it differs, or a comment. An excerpt weighted towards active compounds, which were near 19% of everything screened. Unless noted, calls come from the whole dose curve; as a rule, active = well fitted curve in the direction sought with a large enough effect; inconclusive = small, poorly fitted or top-dose-only effect, or another doubt; inactive = no such curve, though single readings can be large; an effect the other way counts as inactive or inconclusive. Unless noted, % is set by controls: 0 for no effect and ±100 for the full control effect.

SMILES	IL1B secr inh	DT40 TDP1 no CPT	DT40 TDP1 CPT	HT1080NT lethal	HT1080 IDH1KD tx
CCC1(CC)C(=O)C(C)(C)C(=O)OC1c1cccs1 (configuration not stated)	18	21µM*	?	5%	10%
CCN(CC)C1Oc2cc3c(cc2C(c2cc(OC)c(O)c(OC)c2)C1C)OCO3 (configuration not stated)	27	?	?	?	?
COC(=O)c1ccc(N2C(=O)CC(Sc3n[nH]c(C)n3)C2=O)cc1 (configuration not stated)	15	5.2µM*	2.1µM*	-6%	-7%
COc1ccc(-c2ccc3c(c2)S(=O)(=O)c2cccc(C(=O)N4CCN(c5ccccn5)CC4)c2C3=O)cc1OC	10	15µM*	18µM*	0%	2%
CC(C)(C)C1(O)CCN2CC3c4ccccc4CCc4cccc(c43)C2C1 (configuration not stated)	/	24µM*	17µM*	/	/
NC(=O)COC(=O)c1cc(S(=O)(=O)N2CCOCC2)ccc1N1CCCCC1	11	-25%	-9%	-13%	-1%
COc1ccc(C)cc1NC(=O)C(=O)NCCc1sc(-c2ccc(Cl)cc2)nc1C	/	-27%	-9%	/	/
Cn1ncc([N+](=O)[O-])c1C(=O)n1nnc2ccccc21	14	6%	-26%	16%	10%
COC(=O)[C@@]12C[C@@H](CC(=O)NCC34CC5CC(CC(C5)C3)C4)C(=O)N(Cc3ccc4c(c3)OCO4)C1=CCC(C)(C)C2	-4	?	?	?	-26%
Fc1ccc(C2=CC(c3ccc(Br)o3)n3ncnc3N2)cc1 (configuration not stated)	-8	?	?	11%	-2%
CC1(C)N=C(SCC(=O)Nc2ccc(Cl)cc2)C(c2ccc(Cl)cc2)=N1	-109*	18µM*	?	-22%	-9%
CSc1ccc(CCNC(=O)CN2C(=O)c3cccnc3Oc3ccc(C)cc32)cc1	-18	29µM*	?	-13%	-18%
CC1=CC(=NOC(=O)c2cccc([N+](=O)[O-])c2)C=C(C)C1=O	-85*	12µM*	18µM*	?	?
NC(=O)c1ccc(NC(=O)CNC(=O)c2sc3ccccc3c2Cl)cc1	-24	-10%	-22%	0%	0%
COc1ccc(CN2CCCC(C(=O)c3ccc(Cl)cc3)C2)cc1Cn1cccn1 (configuration not stated)	-92*	?	?	?	?
Cc1ccccc1Nc1cccc2nonc12	-52*	-25%	2%	-2%	-14%
O=C(NC(c1ccccc1)c1ccc2ccccc2n1)C1CCN(CCOc2ccc(Cl)cc2)CC1 (configuration not stated)	-100*	16µM*	23µM*	3.7µM*	4.1µM*
CC(=O)c1cccc(NS(=O)(=O)c2ccc(-c3cnc(C4CC4)o3)cc2)c1	-4	2.6µM*	4.1µM*	21µM*	?
COc1cc(NC(=O)c2ccc([N+](=O)[O-])o2)ccc1NC(=O)c1ccco1	-27	0.92µM*	0.65µM*	10%	19%
CCOc1ccc(C(=O)CCC(=O)NNC(=O)CCN2CCN(c3ccccc3)CC2)cc1	5	-4%	-13%	3%	1%
Cc1ccc(Cl)cc1-c1cc(C(=O)NCc2ccc(C(F)(F)F)cc2)[nH]n1	0	16µM*	21µM*	?	?
CCCCOc1ccc(C2/C(=C(/O)c3ccc4c(c3)CC(C)O4)C(=O)C(=O)N2CCCN2CCOCC2)cc1OC (configuration not stated)	5	?	?	-5%	-6%
COc1ccc(/C=C/C(=O)O)cc1S(=O)(=O)N1CCCCC1	20	-11%	4%	-4%	-6%
CCOC(=O)c1cc(C(=O)OCC)c(=O)[nH]c1C	5	?	?	23%	26%
Cc1sc2ccccc2c1CNC[C@H]1O[C@@H](n2cnc(C(N)=O)n2)[C@H](O)[C@@H]1O	-3	-2%	8%	14%	7%
SMILES	IL1B secr inh	DT40 TDP1 no CPT	DT40 TDP1 CPT	HT1080NT lethal	HT1080 IDH1KD tx
CC(O)(c1ccc(F)c(F)c1)c1nc(-c2ccc(F)c(Cl)c2)cs1 (configuration not stated)	-18	?	?	33µM*	?
CC(C)N(CCNC(=O)COc1ccc2oc3c(c2c1)CCCC3)C(C)C	-77*	23µM*	?	-21%	?
CCOC(=O)Nc1cc(C)ccc1OC	0	6%	5%	8%	12%
O=C(C[n+]1cccc(Br)c1)c1ccc2ccccc2c1	/	-99%	-107%	/	/
COc1ccc([C@H]2CC(=O)C=C(c3cccc(OC)c3OC)C2)cc1OC	19	23µM*	?	0%	-9%
CC(=O)[C@H]1CC[C@H]2C3CC=C4C[C@@H](O)CC[C@]4(C)C3CC[C@]12C (some centres not stated)	/	14%	6%	/	/
CCCCNc1nc2c(c(=O)n(Cc3ccccc3)c(=O)n2C)n1C	6	?	-25%	-3%	-1%
CCOC(=O)[C@H](CCc1ccccc1)N[C@@H](C)C(=O)N1[C@H](C(=O)O)C[C@H]2CCCC[C@@H]21	/	-9%	4%	/	/
CCOc1c(Br)cc(CNc2ccc(N3CCN(C(C)=O)CC3)cc2)cc1OC	?	?	16µM*	-19%	-12%
COc1ccc(NC(=O)Nc2nc(C(N)CC(C)C)cs2)cc1 (configuration not stated)	?	16µM*	?	?	?
O=S(=O)(Nc1ccccc1N1CCCCC1)c1ccc(F)cc1F	-22	?	-9%	0%	2%
Cc1cnc(-n2ncc(C(=O)NCCN3CCOCC3)c2C2CC2)nc1-c1cccs1	/	-22%	21%	/	/
CCOC(=O)C(C(C)=O)c1c(Br)c(O)c(O)c2c(C(=O)c3ccc(C)cc3)coc12 (configuration not stated)	-27	2.6µM*	2.9µM*	8.9µM*	8.9µM*
C[C@@H](O)[C@H]1C(=O)N2C(C(=O)O)=C(S[C@@H]3CN[C@H](C(=O)N(C)C)C3)[C@H](C)[C@H]12	/	-1%	-4%	/	/
CCCc1cc(NC(=O)COC(=O)c2ccc(O)cc2O)n(-c2ccccc2)n1	27	?	?	-15%	-15%
CC(C)[C@H](NC(=O)Nc1ccc(Oc2ccccc2)cc1)C(=O)O	17	13µM*	12µM*	1%	6%
CCc1ccccc1NC(=O)Cn1cccc1C1=NC(c2ccccc2)CO1 (configuration not stated)	10	-3%	-1%	?	16µM*
COc1cccc(/C=C2\SC(=S)N(CCCC(=O)N3CCCCC3)C2=O)c1	5	?	?	-1%	-3%
O=[N+]([O-])c1cc(/C=N\Nc2nc(-c3ccccc3)cs2)ccc1O	-15	18µM*	15µM*	-21%	?
